Five molecules from PubChem BioAssay (EPA / NIEHS) can be followed below.

Activity calls are given as the source filed them. Rule for the calls: active = hit-call score of the fitted dose curve at least 0.9, where 1 is the maximum; inactive = score below 0.9.

Read-out in assay [1]: Interleukin-1 alpha (IL1a), IL1A (gene 3552)
Description: BSK_KF3CT_IL1a: BioMAP Diversity Plus: KF3CT Assay for Interleukin-1 alpha (IL1a) Biomarker Activity (AID 2283070). As to conditions: primary human keratinocytes with fibroblasts; actives raise or lower the signal. In outline:
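Chemicals were dosed onto co-cultured human keratinocytes and foreskin fibroblasts, IL-1a was quantified by ELISA at 24 h, and activity was fitted in both directions relative to DMSO controls.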

Read-out in assay [2]: TIMP metallopeptidase inhibitor 2 (TIMP2), TIMP2 (gene 7077)
The experiment in a line: BSK_KF3CT_TIMP2: BioMAP Diversity Plus: KF3CT Assay for TIMP metallopeptidase inhibitor 2 (TIMP2) Biomarker Activity (AID 2283071). As to conditions: primary human keratinocytes with fibroblasts; actives raise or lower the signal. In outline:
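Cells: human keratinocytes co-cultured with foreskin fibroblasts. Treat with chemical, 24 h. Measure TIMP-2 by ELISA; fit curves bidirectionally vs DMSO baseline.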

Read-out in assay [3]: Transforming growth factor beta 1 (TGFb1), TGFB1 (gene 7040)
The experiment in a line: BSK_KF3CT_TGFb1: BioMAP Diversity Plus: KF3CT Assay for Transforming growth factor beta 1 (TGFb1) Biomarker Activity (AID 2283072). As to conditions: primary human keratinocytes with fibroblasts; actives raise or lower the signal. In outline:
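Primary human skin cells (keratinocytes, foreskin fibroblasts) were co-cultured, exposed to test chemical and sampled at 24 h. TGF-b1 levels were measured by ELISA and fitted bidirectionally relative to DMSO.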

Read-out in assay [4]: C-C motif chemokine 2 (Homo sapiens) (UniProt P13500)
Description: BSK_KF3CT_MCP1: BioMAP Diversity Plus: KF3CT Assay for Monocyte Chemoattractant Protein 1 (MCP1/CCL2) Biomarker Activity (AID 2283073). Conditions: primary human keratinocytes with fibroblasts; actives raise or lower the signal. In outline:
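Keratinocytes and foreskin fibroblasts were co-cultured, dosed with chemical, and sampled 24 h later. MCP-1 was quantified by ELISA, and the endpoint was analyzed with bidirectional fitting using DMSO as negative control.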

Read-out in assay [5]: Matrix Metallopeptidase 9 (MMP9), MMP9 (gene 4318)
The experiment in a line: BSK_KF3CT_MMP9: BioMAP Diversity Plus: KF3CT Assay for Matrix Metallopeptidase 9 (MMP9) Biomarker Activity (AID 2283074).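 For AC50: MMP9 protein level quantified by ELISA in the co-culture.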 As to conditions: primary human keratinocytes with fibroblasts; actives raise or lower the signal. In outline: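 Human keratinocyte/foreskin fibroblast co-culture; compound added; 24 h; MMP-9 by ELISA; bidirectional fit vs DMSO baseline.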

Read-out in assay [6]: urokinase plasminogen activator (uPA), PLAU (gene 5328)
Description: BSK_KF3CT_uPA: BioMAP Diversity Plus: KF3CT Assay for urokinase plasminogen activator (uPA) Biomarker Activity (AID 2283075). As to conditions: primary human keratinocytes with fibroblasts; actives raise or lower the signal. In outline:
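ELISA readout of uPA, analyzed for signal gain or loss relative to DMSO, from a human primary keratinocyte–foreskin fibroblast co-culture measured 24 h after chemical treatment.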

Read-out in assay [7]: E-selectin (Homo sapiens) (UniProt P16581)
Description: BSK_LPS_Eselectin: BioMAP Diversity Plus: LPS Assay for Eselectin Biomarker Activity (AID 2283077). Conditions: primary human HUVEC with PBMC; actives raise or lower the signal. In outline: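 Signal of E-selectin, detected by ELISA, served as the endpoint; cells were umbilical vein endothelium with PBMC, read 24 h after treatment. DMSO defined baseline, and both increases and decreases were fitted.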

Read-out in assay [8]: Interleukin-8 (IL8), CXCL8 (gene 3576)
Description: BSK_LPS_IL8: BioMAP Diversity Plus: LPS Assay for Interleukin-8 (IL8) Biomarker Activity (AID 2283078). Conditions: primary human HUVEC with PBMC; actives raise or lower the signal. In outline:
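Endothelial cells and PBMC from human donors are co-cultured, treated with chemicals and LPS, then assayed for IL-8 by ELISA after 24 h. Parallel SRB staining (0.1% SRB after 10% TCA fixation, 560 nm) flags cytotoxicity.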

The nature of assay [9]: BSK_LPS_SRB: Viability Assessment in the BioMAP Diversity Plus: LPS Assay (AID 2283079).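 Note: total protein by sulforhodamine B absorbance as a cytotoxicity measure; measured one day after compound addition; fitted in both directions against DMSO so loss or gain of signal counts.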 As to conditions: primary human HUVEC with PBMC. In outline: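 Overt cytotoxicity was gauged by sulforhodamine B total-protein staining in a primary human vascular endothelial and mononuclear cell co-culture 24 h post-dosing. Activity was fitted in both directions relative to DMSO.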

Read-out in assay [10]: Interleukin-1 alpha (IL1a), IL1A (gene 3552)
Description: BSK_LPS_IL1a: BioMAP Diversity Plus: LPS Assay for Interleukin-1 alpha (IL1a) Biomarker Activity (AID 2283080). As to conditions: primary human HUVEC with PBMC; actives raise or lower the signal. In outline:
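Measured: IL-1 alpha via ELISA at 24 h in LPS-activated human umbilical vein endothelium–PBMC co-culture. Baseline: DMSO, bidirectional fitting.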

Read-out in assay [11]: Monocyte Chemoattractant Protein-1 (MCP1), CCL2 (gene 6347)
Description: BSK_LPS_MCP1: BioMAP Diversity Plus: LPS Assay for Monocyte Chemoattractant Protein-1 (MCP1) Biomarker Activity (AID 2283081).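 For AC50: secreted MCP-1 protein quantified by ELISA in culture supernatant.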 As to conditions: primary human HUVEC with PBMC; actives raise or lower the signal. In outline: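 LPS-stimulated HUVEC/PBMC co-culture; chemical, 24 h; MCP-1 by ELISA; bidirectional fit vs DMSO; cytotoxicity via SRB (0.1% stain, 10% TCA fix, 560 nm) in parallel wells.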

Read-out in assay [12]: Tumor necrosis factor (Homo sapiens) (UniProt P01375)
Description: BSK_LPS_TNFa: BioMAP Diversity Plus: LPS Assay for Tumour Necrosis Factor alpha (TNFa) Biomarker Activity (AID 2283085).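 For AC50: TNFa protein level quantified by ELISA in the co-culture.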 As to conditions: primary human HUVEC with PBMC; actives raise or lower the signal. In outline:
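Read-out is ELISA of TNFa in primary human endothelial cell–PBMC co-cultures at 24 h after compound. Activity in either direction was fitted against DMSO.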

Read-out in assay [13]: CD38, CD38 (gene 952)
The experiment in a line: BSK_SAg_CD38: BioMAP Diversity Plus: SAg Assay for CD38 Biomarker Activity (AID 2283087). As to conditions: primary human HUVEC with PBMC; actives raise or lower the signal. In outline:
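Human HUVEC plus PBMC co-culture stimulated with superantigen; CD38 measured by ELISA 24 h after chemical dosing. Fluorescence read-out, bidirectional fit against DMSO; cytotoxicity tracked in parallel by SRB and Alamar Blue.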

Read-out in assay [14]: CD40, CD40 (gene 958)
Description: BSK_SAg_CD40: BioMAP Diversity Plus: SAg Assay for CD40 Biomarker Activity (AID 2283088). Conditions: primary human HUVEC with PBMC; actives raise or lower the signal. In outline:
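Fluorescence ELISA read-out of CD40 from umbilical vein endothelium plus peripheral blood mononuclear cells, sampled 24 h after dosing. Values come from bidirectional curve fitting with DMSO as baseline.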

Read-out in assay [15]: CD69, CD69 (gene 969)
The experiment in a line: BSK_SAg_CD69: BioMAP Diversity Plus: SAg Assay for CD69 Biomarker Activity (AID 2283089).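 For AC50: cell surface CD69 protein quantified by ELISA with fluorescence detection.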 As to conditions: primary human HUVEC with PBMC; actives raise or lower the signal. In outline:
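Primary human vascular co-culture (umbilical vein endothelium with peripheral blood mononuclear cells) exposed to test chemical for 24 h. CD69 levels quantified by fluorescence ELISA; DMSO served as negative control for bidirectional fitting.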

The nature of assay [16]: BSK_LPS_PGE2: BioMAP Diversity Plus: LPS Assay for Prostaglandin E2 (PGE2) Biomarker Activity (AID 2283082). As to conditions: primary human HUVEC with PBMC; actives raise or lower the signal. In outline:
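LPS-activated HUVEC/PBMC co-culture; cmpd dosed, 24 h; PGE2 by ELISA; bidirectional fit vs DMSO; SRB (0.1%, TCA-fixed, 560 nm) in parallel plates for overt cytotox.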

Read-out in assay [17]: Vascular cell adhesion molecule 1 (VCAM1), VCAM1 (gene 7412)
Description: BSK_LPS_VCAM1: BioMAP Diversity Plus: LPS Assay for Vascular cell adhesion molecule 1 (VCAM1) Biomarker Activity (AID 2283086). Conditions: primary human HUVEC with PBMC; actives raise or lower the signal. In outline: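 HUVEC + PBMC co-culture, LPS system; compound 24 h; VCAM-1 by ELISA; bidirectional fit vs DMSO control; parallel SRB (0.1%, TCA-fixed, 560 nm) for cytotoxicity.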

Broadly, the AC50 is the concentration giving half of the maximal activity seen.

Sequence of Tumor necrosis factor (Homo sapiens) (P01375 whole entry, looked up): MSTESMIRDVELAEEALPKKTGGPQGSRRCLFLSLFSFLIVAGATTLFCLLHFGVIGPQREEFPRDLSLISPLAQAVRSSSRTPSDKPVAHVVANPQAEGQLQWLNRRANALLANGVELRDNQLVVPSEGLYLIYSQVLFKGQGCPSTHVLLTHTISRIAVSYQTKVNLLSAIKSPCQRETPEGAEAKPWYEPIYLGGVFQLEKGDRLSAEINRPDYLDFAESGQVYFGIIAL
Sequence of E-selectin (Homo sapiens) (P16581 whole entry, looked up): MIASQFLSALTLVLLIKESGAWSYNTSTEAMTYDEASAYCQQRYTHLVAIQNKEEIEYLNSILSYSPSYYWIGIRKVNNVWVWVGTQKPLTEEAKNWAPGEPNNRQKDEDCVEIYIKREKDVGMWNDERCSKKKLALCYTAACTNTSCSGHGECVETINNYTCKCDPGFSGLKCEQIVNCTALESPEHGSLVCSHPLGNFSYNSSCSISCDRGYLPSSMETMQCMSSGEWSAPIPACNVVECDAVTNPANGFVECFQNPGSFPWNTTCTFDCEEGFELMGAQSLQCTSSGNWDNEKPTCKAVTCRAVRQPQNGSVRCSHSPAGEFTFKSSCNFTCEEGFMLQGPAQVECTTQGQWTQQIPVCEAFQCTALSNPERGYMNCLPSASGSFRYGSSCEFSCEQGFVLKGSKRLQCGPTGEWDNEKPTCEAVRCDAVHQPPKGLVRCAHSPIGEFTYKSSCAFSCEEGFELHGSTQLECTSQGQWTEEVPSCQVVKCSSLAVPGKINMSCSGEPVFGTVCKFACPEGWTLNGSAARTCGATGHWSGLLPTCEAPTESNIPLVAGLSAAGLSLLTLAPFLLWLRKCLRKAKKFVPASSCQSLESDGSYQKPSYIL

On to `CC1=CC(C)C(C=O)C(C)C1` (centres undefined) (tested in a mixture with another compound), for which the outcome in assay [1], in [2], in assay [3], in [4], in assay [5] and in assay [6] was inactive. Moreover, the result in [7], in [8], in [9], in [10], in assay [11] and in assay [12] was inactive. Besides, the outcome in [13], in [14] and in assay [15] was inactive.
On to `O=S1(=O)CC(Cl)(Cl)C(Cl)(Cl)C1`, for which the AC50 in assay [1] is 1.52 µM (active); in [2], 1.36 µM (active); in assay [3], 1.11 µM (active); in [4], 1.38 µM (active); in assay [5] it was 1.74 µM (active); in assay [6], 2 µM (active). For the same molecule, the AC50 in [7] was 1.1 µM (active); in [8], 1.47 µM (active); in [9], 5.01 µM (active); in assay [11], 1.76 µM (active); in assay [12] it was 0.938 µM (active); in [13], 0.35 µM (active). Also, the AC50 in [14] was 0.48 µM (active); in assay [15], 0.486 µM (active).
Take `CC=CC(=O)C1=C(C)C=CCC1(C)C`: the result in [1], in [2], in [3], in [4], in [5] and in [6] was inactive. For the same molecule, the result in assay [7], in assay [8], in [9], in [11], in assay [16] and in assay [12] was inactive. In addition, the outcome in assay [13], in assay [14] and in assay [15] was inactive.
In the case of `Nc1ccc(N)c([N+](=O)[O-])c1`, the result in assay [1], in assay [2], in assay [3], in assay [4], in assay [5] and in [6] was inactive. In addition, the outcome in assay [7], in [8], in [9], in assay [11], in [12] and in assay [13] was inactive. Also, the result in assay [14] was inactive. For the same molecule, the AC50 in assay [15] was 8.69 µM (active).
In the case of `CC(=O)OC(C)(C)C1CC=C(C)CC1` (centres undefined), the outcome in assay [1], in assay [3], in assay [4], in [5], in assay [7] and in assay [8] was inactive. In addition, the result in assay [9], in assay [11], in [16], in [12], in assay [17] and in assay [13] was inactive. Further, the outcome in assay [14] and in assay [15] was inactive. In addition, the AC50 was 33.8 µM (active) in [2] and 32.4 µM (active) in assay [6].
